For 20 compounds, growth inhibition results are on record in PubChem BioAssay (NCI).

The structures appear in SMILES notation. Compounds without any hit were thinned out: in the full panel of roughly 79,000, 15% have a hit. Values without a mark were called inactive. The source made the active and inactive calls. Cut-off read from the data, not from the text of the source: active = growth inhibition above about 70%; inactive = the rest. Where a SMILES comes first, the peptide text is derived from it.

A short description of experiment [1]: NCI Yeast Anticancer Drug Screen. Data for the rad50 strain (AID 155).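 Note: 0% = growth of vehicle-only cultures of the same strain.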 The note with it: S. cerevisiae rad50 strain growth inhibition, hits give high values; at 50.0 µM unless noted. A digest of the protocol: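 A DNA repair-deficient yeast mutant serves as the test organism; compound-induced growth inhibition is calculated against vehicle-treated cells.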
Experiment [2] is described as follows: NCI Yeast Anticancer Drug Screen. Data for the mec2-1 strain (AID 157). The note with it: S. cerevisiae mec2-1 strain, hits give high values; at 50.0 µM unless noted. A digest of the protocol: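 Yeast mec2-1 mutant treated with compound. Readout: growth inhibition vs vehicle controls.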
Experiment [3] can be described thus: NCI Yeast Anticancer Drug Screen. Data for the sgs1 mgt1 strain (AID 161).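 Note: 0% = growth of cultures given vehicle only.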 The note with it: S. cerevisiae sgs1 mgt1 strain, hits give high values; at 50.0 µM unless noted. Summed up:
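Test agents were incubated with a DNA-repair-mutant yeast strain. Growth was then read and compared against vehicle-treated controls.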

Experiment [4] can be described thus: NCI Yeast Anticancer Drug Screen. Data for the cln2 rad14 strain (AID 165).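 Note: 0% = growth equal to vehicle treated cultures.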 The note with it: S. cerevisiae cln2 rad14 strain, hits give high values; at 50.0 µM unless noted. A digest of the protocol: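 cln2 rad14 yeast strain; compound exposure; growth inhibition read vs vehicle controls.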
A short description of experiment [5]: NCI Yeast Anticancer Drug Screen. Data for the bub3 strain (AID 167). The note with it: S. cerevisiae bub3 mutant strain, hits give high values; at 50.0 µM unless noted. Summed up: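 Inhibition values come from growth of compound-treated mutant yeast normalised to vehicle-treated controls.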
Experiment [6] in a line: NCI Yeast Anticancer Drug Screen. Data for the mlh1 rad18 strain (AID 175). The note with it: S. cerevisiae mlh1 rad18 strain growth inhibition, hits give high values; at 50.0 µM unless noted. A digest of the protocol:
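Yeast w/ defined DNA-repair lesions; compound exposure; growth vs vehicle controls → % inhibition.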

For the compound `CN(C)CCCNC(=O)N/N=C/c1ccccc1`, the growth inhibition in experiment [1] was 13.9%; in experiment [2], -13.8%; in experiment [3], -13.8%; in experiment [4], -6.3%; in experiment [5], -39.7%; in experiment [6], -21.1%.

Take `O=C(/C=C/c1ccc(OCC(=O)N2CCN(c3ccccc3)CC2)cc1)c1ccccc1`: the growth inhibition is 13% in experiment [1]; 16% in experiment [2]; 35.6% in experiment [3]; -5.95% in experiment [4]; 16.7% in experiment [5]; 10.7% in experiment [6].

For `CCCCOC(=O)NC(=O)c1cn(CCCOC(=O)NCCCCCCNC(=O)OCCCn2cc(C(=O)NC(=O)OCCCC)c(=O)[nH]c2=O)c(=O)[nH]c1=O`, the growth inhibition was -1.1% in experiment [1]; 2.75% in experiment [2]; -4.2% in experiment [3]; 24.6% in experiment [4]; -6.35% in experiment [5]; -33.1% in experiment [6].

On to `Cc1nnc(N/N=C(/C(=O)C(C#N)c2ccc(Cl)cc2)C(C#N)c2ccc(Cl)cc2)n1N` (stereo not given), for which the growth inhibition is -9.3% in experiment [1]; 19.6% in experiment [2]; 3.85% in experiment [3]; 16.6% in experiment [4]; 12% in experiment [5]; 7.4% in experiment [6].

Regarding `CC(C)(O)C#CC(C)(C)O`, the growth inhibition is 1.1% in experiment [1]; -7.7% in experiment [2]; -10.7% in experiment [3]; 0.25% in experiment [4]; 5.65% in experiment [5]; -11.7% in experiment [6].

For `NC(=O)C1CCCN1C(=O)C(N)Cc1ccccc1` (stereo not drawn) (H-Phe-Pro-NH2; configuration not given here), the growth inhibition is -26.9% in experiment [1]; -44.1% in experiment [2]; -21.1% in experiment [3]; 5.7% in experiment [4]; 4.7% in experiment [5]; -9.05% in experiment [6].

On to `CN1CC2=C(NC(=S)NC2c2ccc(Cl)cc2)/C(=C/c2ccc(Cl)cc2)C1` (stereo not given), for which the growth inhibition in experiment [1] is -7.95%; in experiment [2], 4.45%; in experiment [3] it was 7.45%; in experiment [4] it was 14.4%; in experiment [5], 29.2%; in experiment [6], 4.15%.

In the case of `CC/C=C/C(=O)CC(O)(C(F)(F)F)C(F)(F)F`, the growth inhibition in experiment [1] was -30.9%; in experiment [2], 9.1%; in experiment [3], 12.5%; in experiment [4], -20.9%; in experiment [5], -29.8%; in experiment [6], -20.8%.

Consider `Cc1ccnc(NC#N)n1`, for which the growth inhibition in experiment [1] was 14.8%; in experiment [2] it was 13.6%; in experiment [3], 21.6%; in experiment [4] it was 19.1%; in experiment [5], 19.4%; in experiment [6] it was 14.8%.

Turning to `CC(C)(C)C1CCC2(CC1)CCN(CCCN1CCOCC1)CC2`, the growth inhibition in experiment [1] is 99% (active); in experiment [2] it was 98.4% (active); in experiment [3] it was 98.5% (active); in experiment [4], 97.3% (active); in experiment [5] it was 98.3% (active); in experiment [6], 97.8% (active).

As for `O=c1[nH]nc(Cc2ccccc2)n1CCO`, the growth inhibition in experiment [1] was 13.2%; in experiment [2] it was 2.65%; in experiment [3], 18.1%; in experiment [4], 1.3%; in experiment [5], 8.9%; in experiment [6], -43.4%.

`NC(=O)N/N=C(\C(=O)C(=O)Nc1ccc(Cl)c(C(F)(F)F)c1)c1nc2ccc(C(=O)c3ccccc3)cc2[nH]c1=O`: the growth inhibition in experiment [1] is 25.4%; in experiment [2] it was -1.3%; in experiment [3] it was 38.8%; in experiment [4], -37%; in experiment [5], -3.35%; in experiment [6], 25.1%.

With `Clc1ccccc1C1SCc2nc3ccccc3n21` (stereo not given), the growth inhibition in experiment [1] was 10.8%; in experiment [2], -7.85%; in experiment [3], 53.2%; in experiment [4], 18.9%; in experiment [5] it was 26.4%; in experiment [6], 22.6%.

In the case of `Cc1ccc(NC(=O)CC/C(CC(=O)c2ccc(F)cc2)=N\NC(=O)C(=O)NN)cc1C`, the growth inhibition is -11.3% in experiment [1]; -5.2% in experiment [2]; -9.55% in experiment [3]; -3.3% in experiment [4]; -1.7% in experiment [5]; -1.25% in experiment [6].

As for `N#Cc1c(C(F)(F)F)cc(-c2cccs2)nc1SC(C(=O)Nc1cc(C(F)(F)F)cc(C(F)(F)F)c1)c1ccccc1` (stereo not given), the growth inhibition was 13.6% in experiment [1]; -13.8% in experiment [2]; 9.5% in experiment [3]; 17.3% in experiment [4]; 9.1% in experiment [5]; 10.4% in experiment [6].

As for `Nc1c(I)cc(I)c(C(=O)O)c1I`, the growth inhibition in experiment [1] is -44%; in experiment [2], -31.9%; in experiment [3], -17%; in experiment [4] it was -14.8%; in experiment [5] it was -25.4%; in experiment [6], -39.1%.

For the compound `CC(C)NC(=O)c1ccc(Cl)cc1Cl`, the growth inhibition in experiment [1] was 26.9%; in experiment [2], 27.9%; in experiment [3], 15.6%; in experiment [4], 10.9%; in experiment [5] it was 3.7%; in experiment [6] it was 12%.

As for `O=C(CC1SC(=Nc2ccccc2Cl)NC1=O)Nc1ccc(Cl)cc1Cl` (stereo not given), the growth inhibition in experiment [1] was -9.8%; in experiment [2] it was -14.8%; in experiment [3], -15.9%; in experiment [4], 17.7%; in experiment [5], -6.55%; in experiment [6] it was 9.7%.

Take `O=C(NC1c2ccccc2Oc2ccccc21)OCCI`: the growth inhibition was 36.1% in experiment [1]; 6.05% in experiment [2]; 37.6% in experiment [3]; 13.3% in experiment [4]; -14% in experiment [5]; 19.8% in experiment [6].

In the case of `CCCCNC(=O)/C(=C\c1ccc(OC)c(OC)c1)NC(=O)c1ccccc1`, the growth inhibition was -63.5% in experiment [1]; -55.3% in experiment [2]; -34.4% in experiment [3]; -1.75% in experiment [4]; -35% in experiment [5]; -21.6% in experiment [6].
